ST2 inh: blocks human ST2 binding to IL-33; Q01638; AlphaLISA ST2-Fc/biotin-IL-33 interaction, 1 h; inhibition, % for hits at 17 µM; hit rate 2.3% among 78,000; AID 1259354; in the data active = inhibition above about 30%
Target sequence (Q01638 whole entry, looked up): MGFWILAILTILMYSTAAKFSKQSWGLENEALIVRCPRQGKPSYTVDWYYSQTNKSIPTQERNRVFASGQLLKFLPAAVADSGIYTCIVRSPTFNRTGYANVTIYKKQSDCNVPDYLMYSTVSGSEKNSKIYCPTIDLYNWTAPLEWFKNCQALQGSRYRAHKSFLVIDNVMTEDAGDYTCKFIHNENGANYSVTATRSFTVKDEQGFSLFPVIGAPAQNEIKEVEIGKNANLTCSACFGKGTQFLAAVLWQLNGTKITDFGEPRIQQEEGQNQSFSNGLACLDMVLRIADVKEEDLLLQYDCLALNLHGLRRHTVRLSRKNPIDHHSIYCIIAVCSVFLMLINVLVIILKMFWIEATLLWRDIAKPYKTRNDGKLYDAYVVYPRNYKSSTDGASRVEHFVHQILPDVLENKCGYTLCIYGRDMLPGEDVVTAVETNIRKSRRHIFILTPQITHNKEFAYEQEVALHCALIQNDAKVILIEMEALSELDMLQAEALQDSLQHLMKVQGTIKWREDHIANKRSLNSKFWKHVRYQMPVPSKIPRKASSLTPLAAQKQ
Numbers stand for hits; 0 = inactive. Shown is part of a subset that was picked to be rich in hits.

SMILES	ST2 inh
Cc1cc(C)n(C(=O)c2c(-c3ccccc3)noc2C)n1	0
Cc1ccc(N2C(=O)S/C(=C\c3ccc(O)cc3)C2=O)cc1	0
O=C1OC(c2ccc(Oc3ccccc3)cc2)=C/C1=C\c1ccco1	54%
Cc1cc(C)c(S(=O)(=O)N=C2C=C(Br)C(=O)c3ccccc32)cc1C	35%
COc1ccccc1C1C=C(Nc2ccc(C)cc2)C(=O)N1c1ccc(C)cc1 (stereo not drawn)	0
CC1=C(C(=O)N2CCOCC2)C(c2cc(Cl)ccc2OC(F)F)n2c(nc3ccccc32)N1 (stereo not drawn)	0
COc1ccc(C(C)c2ccc(OC)cc2)cc1	0
CCOc1ccc(NC(c2ccccn2)c2c(C)[nH]c3ccccc23)cc1 (stereo not drawn)	0
Cc1nn(C)cc1CN1CCOc2ccc(CN3CCC(OCc4ccccc4)CC3)cc2C1	0
COc1ccc(-n2nc3c(c2NC(=O)c2ccc(OC)cc2OC)CS(=O)C3)cc1 (stereo not drawn)	0
Cc1ccc(N2C(=O)C(N3C(=O)c4cccc([N+](=O)[O-])c4C3=O)C2c2cccs2)cc1F (stereo not drawn)	32%
CCCOC(=O)C1=C(C)NC2=C(C(=O)C(C(=O)OC)C(C)C2)C1c1cc(OC)ccc1OC (stereo not drawn)	0
COc1ccc(CN2C[C@H](O)C[C@H]2c2nc(-c3ccccc3)no2)cc1	0
N#Cc1nc(COc2ccccc2Cl)oc1N1CCN(Cc2ccccc2)CC1	58%
O=C(N1CCOC(C(F)(F)F)C1)C1(S(=O)(=O)c2ccccc2)CC1 (stereo not drawn)	0
O=C(COc1ccc(Cl)cc1Cl)Nc1c2c(nn1-c1ccc(F)cc1)CS(=O)C2 (stereo not drawn)	0
CCC(C(=O)Nc1ccc(Nc2nc(C)cc(Nc3ccc(C)cc3)n2)cc1)c1ccccc1 (stereo not drawn)	36.0%
COc1ccc(NC(=O)C(C)(C)C)cc1	0
Cc1ccc(NC2=C(NCCO)C(=O)c3ccccc3C2=O)cc1	51.0%
CCn1cc(C(=O)N2CCN(C)CC2)c2cc(OC)c(OC)cc2c1=O	0
CSc1nsc(SC)c1NC(=O)Nc1nonc1C	0
O=C(Cn1c2ccccc2c(=O)c2ccccc21)Nc1ccc(F)cc1F	0
CC(C)CNC(=S)N[C@H]1CO[C@H]2[C@@H]1OC[C@@H]2Nc1nccc(-c2cccc(F)c2)n1	0
CC(Nc1nc(-c2ccc([N+](=O)[O-])cc2)nc2ccccc12)c1ccccc1 (stereo not drawn)	0
Cc1cc([N+](=O)[O-])nn1CCCC(=O)Nc1sc2c(c1C#N)CCCC2	0
SMILES	ST2 inh
CC(C)NC(=O)Cn1c(=O)n(CC2CCC(C(=O)N3CCCCCC3)CC2)c(=O)c2sccc21 (stereo not drawn)	0
CCCCOc1ccc(C2=N/C(=C\c3ccc([N+](=O)[O-])cc3)C(=O)O2)cc1	0
O=C(Nc1ccc(I)cc1)c1cccc([N+](=O)[O-])c1	0
CCc1cc(N2CCN(Cc3ccc4c(C)cc(=O)oc4c3)CC2)ncn1	0
Cc1cccc(N=C2C(=O)Nc3ccc(Br)cc32)c1C	0
Cc1c(Cl)cccc1-n1ncnc1-c1ccc(F)cc1	0
O=C(CNC(=O)c1cccs1)NCc1ccc(F)cc1Cl	0
CCCc1cc2c(=O)c(-c3ccc4c(c3)OCO4)coc2cc1OC(C)=O	0
COc1ccc(C2SCCN2S(=O)(=O)c2ccc(C)cc2)cc1Br (stereo not drawn)	0
C[C@@H]1CC2(CCCN2Cc2ccccc2)C[C@H]1C	0
COC1(NS(=O)(=O)c2ccc(C)cc2)C(C)=CC(=O)C=C1C	0
Cc1ccc(N=Cc2nc(-c3ccccc3F)oc2O)c([N+](=O)[O-])c1	34%
COc1ccc(Cc2nc3cc(C)c(C)cc3[nH]c2=O)cc1Br	31%
CCOc1ccc(C(=O)Nc2cccc(OCc3cc(=O)n4cc(Cl)ccc4n3)c2)cc1	31%
CCOc1ccc(C2Oc3c(cc(Br)cc3OC)C=C2[N+](=O)[O-])cc1OCC (stereo not drawn)	43.0%
CN1CCc2cc(O)c(O)cc2C(c2ccccc2)C1 (stereo not drawn)	0
O=C(O)/C=C1\NC(=O)c2ccccc21	0
O=C(NCCNc1ccc(Cl)cc1[N+](=O)[O-])c1ccc(Br)o1	0
C=CCOc1cccc(C(=O)N2CCCC(N3CCN(c4ccccc4OC)CC3)C2)c1 (stereo not drawn)	0
Cc1ccc(Nc2cc(C)nc(Nc3ccc(NC(=O)c4ccc(Br)cc4)cc3)n2)cc1	0
O=C(c1ccc([N+](=O)[O-])cc1Cl)N(Cc1ccccc1)Cc1ccccc1	38.0%
Cc1ccc(C2=N/C(=C\c3ccc(N(C)C)cc3)C(=O)O2)cc1[N+](=O)[O-]	30%
COC(=O)C1(C(=O)N2CCCCC2CN2CCOCC2)CC1 (stereo not drawn)	0
CN(C)CCNc1ccc(Cl)cc1[N+](=O)[O-]	0
COc1ccc(OCc2ccc(F)cc2)c(/C=C2\C(=O)NN(c3ccccc3)C2=O)c1	0
SMILES	ST2 inh
O=C(c1ccccc1Br)N1N=C(c2ccc(Br)cc2)CC1c1ccco1 (stereo not drawn)	0
COc1ccc(C2=Cc3cc(OC)c(OC)cc3/C(=C/c3ccccc3)O2)cc1	0
CN(C)c1ccc(NC(=O)CCC2CCCCC2)cc1	67.0%
CS(=O)(=O)c1ccc2nc(NC(=O)/C=C/c3ccc(Cl)cc3)sc2c1	0
COc1cc(OC)c(C2C(C#N)=C(N)Oc3n[nH]c(C(C)(C)C)c32)cc1OC (stereo not drawn)	0
Cc1ccccc1N1C(N)=C(C#N)C(c2ccc(F)cc2)C2=C1CCCC2=O (stereo not drawn)	0
Cc1cc(C)c(S(=O)(=O)N2CCN(c3ccccc3)CC2)cc1C	0
O=[N+]([O-])c1cccc(C=Nc2ccc(S(=O)(=O)Nc3ccccn3)cc2)c1	0
O=C1C(=O)N(CCCn2ccnc2)C(c2ccc3c(c2)OCO3)C1=C(O)c1ccc(Cl)cc1 (stereo not drawn)	0
Oc1oc(-c2ccccc2F)nc1C=Nc1cc(Cl)c(Cl)cc1Cl	0
COc1ccc(-c2c(C#N)c(N)nc3c2CCCCC3)c(OC)c1	0
COc1ccc(OCC(=O)Nc2ccc(C)c(OCc3cc(=O)n4ccc(C)cc4n3)c2)cc1	0
O=c1oc2cc(O)ccc2cc1-c1nc(-c2ccc3ccccc3c2)cs1	0
CCOc1ccc(NC(=O)C(=O)NCc2cccc(OC)c2)cc1	0
O[C@@H]1C[C@@H](c2nc(-c3ccc(C(F)(F)F)cc3)no2)N(Cc2cc3ccccc3o2)C1	0
Cc1nnc(SCC(=O)Nc2nc3ccccc3s2)s1	0
O=C(CSc1nc2c(c(=O)n1-c1ccc(Cl)cc1)SCC2)N1CCc2ccccc21	0
Cc1c(C(=O)O)sc2ncn(Cc3cccc(F)c3)c(=O)c12	0
Cc1ccc(-c2cc(O)cc3sc(=O)oc23)cc1	0
COc1ccccc1-c1ccnc(-n2ncc(C(=O)NCc3cccc(F)c3)c2C2CC2)n1	0
O=C(O)c1ccccc1N1C(=O)C2C3CC(C(Br)C3Br)C2C1=O (stereo not drawn)	0
CCOc1ccccc1NC(=O)CC(=O)N(C)C1CCN(C)C1 (stereo not drawn)	0
Cn1cc(C(=O)NCCN2CCc3ccccc3C2)c2c3ccccc3n(C)c2c1=O	0
CC1(C)CC(=O)C2=C(C1)Nc1ccccc1N(C(=O)Cc1ccc(Cl)cc1)C2c1cccnc1 (stereo not drawn)	40%
COc1ccc2oc(=Nc3ccc(C(C)=O)cc3)c(C(N)=O)cc2c1	40%
SMILES	ST2 inh
Cc1cc(C)n(-c2cc(N3CCN(C(=O)c4ccco4)CC3)ccc2[N+](=O)[O-])n1	0
O=[N+]([O-])c1ccc(C2CNC(c3ccc4c(c3)OCO4)O2)cc1 (stereo not drawn)	0
O=C(O)c1[nH]c2ccccc2c1CC(=O)N1CCCc2ccccc21	0
CC(NC(=O)c1ccc(Cl)cc1)c1ccccc1 (stereo not drawn)	0
CCOC(=O)C1=C(C)NC2=C(C(=O)CC(C)(C)C2)C1c1cc(Cl)cc(Cl)c1OC (stereo not drawn)	0
CCOC(=O)C1C(=O)C=C(c2ccco2)CC1c1ccc(C(C)C)cc1 (stereo not drawn)	0

Screening data deposited in PubChem by Paczesny and Yang Labs, IUPUI and University of Michigan.
